Screening data: PubChem BioAssay, National Center for Advancing Translational Sciences (NCATS)
NPC1 promoter act – activators of NPC1 promoter; Huh7 NPC1 promoter luciferase reporter, 24 h; Potency, µM (series often up to 9.22 µM), most hits filed as activators; hit rate 2.4% among 320,000; further: nearly all actives have a fitted effect of over 60% in size
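Huh7 cells stably carrying NPC1 promoter–luciferase, plated in Opti-MEM with 10% FBS for 2 h, were exposed to compound in DMSO for 24 h at 37 °C; luciferase reagent was added for 10 min and luminescence read.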
ELG1 genotox – induces genotoxicity in HEK293T cells with luciferase-tagged ELG1. HEK293T ELG1-luciferase reporter, luminescence, 16 h. Potency, µM (top dose mostly 46 µM), actives largely listed as activators. hit rate 1.3% among 330,000; further: nearly all actives have a fitted effect of over 60% in size
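Quantitative HTS format in 1536-well plates. HEK293T ELG1-luciferase reporter cells receive test compound and are incubated 16 hr at 37 °C, 5% CO2; ONE-Glo added, 30 min room temperature, then luminescence read.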
FLuc modulator – inhibits or activates purified firefly luciferase, miR-21 counter-screen; P08659; purified FLuc, Km substrates, luminescence inhibition; Potency, µM (doses to about 57.5 µM), usual class: inhibitors; hit rate 6.9% among 360,000; further: nearly all actives have a fitted effect of over 55% in size
Target sequence (P08659 whole entry, looked up): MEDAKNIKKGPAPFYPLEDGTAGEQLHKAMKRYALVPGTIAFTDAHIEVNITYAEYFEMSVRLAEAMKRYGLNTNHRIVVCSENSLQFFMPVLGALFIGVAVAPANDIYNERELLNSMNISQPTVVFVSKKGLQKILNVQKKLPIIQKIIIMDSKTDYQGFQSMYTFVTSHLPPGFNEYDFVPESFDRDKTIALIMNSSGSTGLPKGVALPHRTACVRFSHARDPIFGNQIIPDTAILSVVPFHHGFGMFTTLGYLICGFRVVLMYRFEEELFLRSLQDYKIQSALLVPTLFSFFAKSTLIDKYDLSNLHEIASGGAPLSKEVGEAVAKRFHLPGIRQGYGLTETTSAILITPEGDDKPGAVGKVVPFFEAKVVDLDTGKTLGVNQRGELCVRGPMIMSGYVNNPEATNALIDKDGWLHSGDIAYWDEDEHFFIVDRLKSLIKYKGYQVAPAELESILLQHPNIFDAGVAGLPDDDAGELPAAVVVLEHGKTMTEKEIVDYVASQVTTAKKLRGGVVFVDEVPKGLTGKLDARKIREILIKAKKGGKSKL
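Purified P. pyralis luciferase, 10 nM final, with Km-level 10 uM D-luciferin and 10 uM ATP in 50 mM Tris acetate pH 7.5, 10 mM Mg acetate, 0.01% Tween-20, 0.05% BSA; 6-point qHTS titration about 60 µM downward; luminescence read.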
KinaseGlo FLuc – blocks Kinase-Glo luciferase, a counter-screen artifact; Kinase-Glo luciferase, ATP luminescence, 8 min; Q27757; AID 1379; hit rate 0.28% among 200,000; Potency, µM (titrated, usually from 38.3 µM), actives largely listed as inhibitors; further: nearly all actives have a fitted effect of over 60% in size
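Inhibition of Kinase-Glo luciferase light generation was assessed at 10 uM ATP in pH 7.2 imidazole buffer, with luminescence measured after eight minutes at ambient temperature.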
SMN2 splice enh – SMN2 splice variant enhancement; HEK293 SMN2-luciferase splicing reporter, luminescence, 30-36 h; Potency, µM (top dose mostly 46.1 µM), usual class: activators; hit rate 2.8% among 210,000; AID 1458; further: nearly all actives have a fitted effect of over 55% in size
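HEK293 cells carry an SMN2 minigene-luciferase reporter in which exon 7 inclusion puts luciferase in frame. Cells were seeded at 2000 cells/well, attached for 10-12 hours, then exposed to compounds for 30-36 hours at 37C before ONE-Glo luminescence.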
Rab9 prom act – activates the Rab9 promoter | hit rate 2.8% among 320,000 | Potency, µM (series often up to 9.22 µM), usual class: activators | Huh7 Rab9 promoter-luciferase reporter, luminescence, 24 h | AID 485297; further: nearly all actives have a fitted effect of over 60% in size
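Huh7 cells stably carrying a Rab9 promoter-luciferase reporter, 1500 cells per well in OP-MEM I with 10% FBS, treated with compound 24 hours at 37C. Luciferase activity read by luminescence after 10 minutes with Amplite reagent.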
Hits are given with their value; [ ] = another dose, or the depositor's remark. This is a sample that favours compounds with a hit; in the whole collection about 7.3% have one here. The call rests on the fitted dose curve; in most records, active means well fitted curve in the direction sought with a large enough effect; inconclusive means small, poorly fitted or top-dose-only effect, or another doubt; inactive means no such curve, though single readings can be large; an effect the other way counts as inactive or inconclusive.

Cc1cccc(Nc2ccc(NCc3ccccc3)nn2)c1 was read as NPC1 promoter act inconclusive, ELG1 genotox inactive, FLuc modulator 15µM, KinaseGlo FLuc inactive, SMN2 splice enh inactive and Rab9 prom act inconclusive.
`c1ccc2nc3c(nc2c1)sc1nc2ccccc2n13` gave NPC1 promoter act inactive, ELG1 genotox inactive, FLuc modulator inactive, KinaseGlo FLuc inactive, SMN2 splice enh inactive and Rab9 prom act inactive.
For COc1ccc(-n2cc(CNCCN3CCOC3=O)c(-c3ccccc3Cl)n2)cc1 the results were NPC1 promoter act inactive, ELG1 genotox inactive, FLuc modulator 17µM and Rab9 prom act inactive.
COc1cc(NC(=O)C2CCCCC2)c2ncccc2c1 was read as NPC1 promoter act inactive, ELG1 genotox inactive, FLuc modulator 15.1µM, KinaseGlo FLuc inactive, SMN2 splice enh inactive and Rab9 prom act inactive.
Screening COc1ccccc1C(=O)N/N=C/c1ccc(Cl)s1 returned NPC1 promoter act inactive, ELG1 genotox inactive, FLuc modulator 19µM, KinaseGlo FLuc inactive, SMN2 splice enh inconclusive and Rab9 prom act inactive.
For NC(=O)c1ccccc1NC(=O)c1ccc2ccccc2c1 the results were NPC1 promoter act 0.89µM, ELG1 genotox 2.3µM, FLuc modulator 0.54µM and Rab9 prom act 0.56µM.
`O=C1CCCC/C1=C/Nc1ccc(C(=O)O)cc1` gave NPC1 promoter act inactive, ELG1 genotox inactive, FLuc modulator 12µM, KinaseGlo FLuc inactive, SMN2 splice enh inactive and Rab9 prom act inconclusive.
O=C(Nc1ccc2oc(=O)ccc2c1)c1ccc(-c2cccc([N+](=O)[O-])c2)o1 was read as NPC1 promoter act inactive, ELG1 genotox inactive, FLuc modulator inactive and Rab9 prom act inactive.
`COc1ccc(-c2cn3cccnc3n2)cc1NC(=O)Nc1cc(C)ccc1C` gave NPC1 promoter act inactive, FLuc modulator 2.39µM, SMN2 splice enh inactive and Rab9 prom act inactive.
`O=C(Nc1cccc(-c2cn3c(n2)SCC3)c1)c1ccc2c(c1)OCO2` gave NPC1 promoter act inactive, ELG1 genotox inactive, FLuc modulator 11µM, KinaseGlo FLuc inactive, SMN2 splice enh inactive and Rab9 prom act inconclusive.
COc1ccc(-c2nc3c4cnn(-c5ccccc5F)c4ncn3n2)cc1 was read as FLuc modulator inconclusive and SMN2 splice enh inactive.
For CCOc1ccc2nc(SCC(=O)N3CCN(C(=O)c4ccco4)CC3)sc2c1 the results were NPC1 promoter act inactive, ELG1 genotox inactive, FLuc modulator 17µM, KinaseGlo FLuc inactive, SMN2 splice enh inactive and Rab9 prom act inactive.
Screening CN1c2ccccc2C(O)=C(C(=S)Nc2ccc(Cl)cc2)S1(=O)=O returned NPC1 promoter act inactive, ELG1 genotox inactive, FLuc modulator 19µM, KinaseGlo FLuc inactive, SMN2 splice enh inactive and Rab9 prom act inactive.
Screening CCc1ccccc1NC(=O)CN(C)C(=O)CSc1nnc(Nc2ccc(C)cc2)s1 returned NPC1 promoter act inactive, ELG1 genotox inactive, FLuc modulator 9.53µM, KinaseGlo FLuc inactive, SMN2 splice enh inactive and Rab9 prom act inactive.
`CC(=O)N1CCc2cc(Br)cc(S(=O)(=O)NCCc3ccc(Cl)cc3)c21` gave FLuc modulator inactive and SMN2 splice enh inactive.
C=CCn1c(SCC(=O)NC2CCS(=O)(=O)C2)nnc1-c1cc2c(s1)CCC(CC)C2 (stereo unspecified) was read as NPC1 promoter act inactive, ELG1 genotox inactive, FLuc modulator 11µM, KinaseGlo FLuc inactive, SMN2 splice enh inactive and Rab9 prom act inactive.
O=C(COC(=O)C1CC2C=CC1C2)Nc1ccccc1F (stereo unspecified) was read as NPC1 promoter act inactive, ELG1 genotox inconclusive, FLuc modulator inconclusive, KinaseGlo FLuc inactive, SMN2 splice enh inactive and Rab9 prom act inconclusive.
`Cc1ccc(Cl)c2c1=NC(=O)C=2c1[nH]c(=S)[nH]c1O` gave NPC1 promoter act inactive, ELG1 genotox inactive, FLuc modulator 19µM, KinaseGlo FLuc inactive, SMN2 splice enh inactive and Rab9 prom act inactive.
For O=C(Nc1ccc(Cl)cc1)Nc1cccnc1 the results were NPC1 promoter act inactive, ELG1 genotox inconclusive, FLuc modulator 12µM, KinaseGlo FLuc inactive, SMN2 splice enh inactive and Rab9 prom act inconclusive.
`N/C(Cn1cncn1)=N\OC(=O)c1ccc(Cl)cc1Cl` gave NPC1 promoter act inactive, ELG1 genotox inactive, FLuc modulator inconclusive, KinaseGlo FLuc inactive, SMN2 splice enh inactive and Rab9 prom act inactive.
For CC(=O)Nc1ccccc1-c1nc2ccccc2n(CC(=O)Nc2cccc(C)c2C)c1=O the results were FLuc modulator inactive.
CCOc1cccc2c1OC(c1cc(OC)c(OC)c(OC)c1)N1N=C(c3ccc(C)o3)CC21 (stereo unspecified) was read as NPC1 promoter act inactive, ELG1 genotox inconclusive, FLuc modulator 3.01µM, KinaseGlo FLuc inactive, SMN2 splice enh inconclusive and Rab9 prom act inactive.
O=C(N=C1N=C2C=CC(Br)=CN2Cc2ccccc21)c1ccc([N+](=O)[O-])cc1[N+](=O)[O-] was read as NPC1 promoter act 3.5µM, ELG1 genotox inconclusive, FLuc modulator 12µM and Rab9 prom act 3.5µM.
`Cc1nn(Cc2ccccc2)c(Cl)c1C(=O)NCCc1ccccc1` gave NPC1 promoter act 2.5µM, ELG1 genotox inconclusive, FLuc modulator 9.5µM, KinaseGlo FLuc inactive, SMN2 splice enh 14µM and Rab9 prom act 2.2µM.
`Cc1cc(C)nc(NC(=O)c2c(-c3ccccc3Cl)noc2C)n1` gave NPC1 promoter act inactive, ELG1 genotox inactive, FLuc modulator inactive, KinaseGlo FLuc inactive, SMN2 splice enh inactive and Rab9 prom act inactive.
`Cc1noc(C)c1C(=O)Nc1nc2ccc(F)cc2s1` gave NPC1 promoter act 1.6µM, ELG1 genotox inconclusive, FLuc modulator 4.3µM and Rab9 prom act 3.2µM.
`Cc1cccc(NC(=O)CSc2ncc(-c3ccc(Br)cc3)[nH]2)c1` gave FLuc modulator inactive and SMN2 splice enh inactive.
CCOc1ccc(-c2c(C)nn3c(C)c(C(=O)NCCc4ccc(C)cc4)cnc23)cc1OCC was read as FLuc modulator inactive.
`C=CCN=C1NN=C(c2cc(C)n(CCOC)c2C)CS1` gave NPC1 promoter act inactive, ELG1 genotox inactive, FLuc modulator 0.379µM, KinaseGlo FLuc inactive, SMN2 splice enh inactive and Rab9 prom act inactive.
Screening C=CCN1c2ccccc2[C@]23C[C@@H](C(=O)OC)N(S(=O)(=O)c4ccc(C)cc4)C2=NC(C(=O)OC)=C(C(=O)OC)[C@H]13 returned KinaseGlo FLuc inactive[7.66 µM] and SMN2 splice enh inconclusive.
For S=C(NCc1ccco1)Nc1ccc(Cl)cc1Cl the results were NPC1 promoter act inactive, ELG1 genotox inactive, FLuc modulator inconclusive, KinaseGlo FLuc inactive, SMN2 splice enh inactive and Rab9 prom act inactive.
COc1c(C)cc(S(=O)(=O)N2CCOCC2)c(C)c1C was read as NPC1 promoter act inactive, ELG1 genotox inactive, FLuc modulator inactive, KinaseGlo FLuc inactive, SMN2 splice enh inactive and Rab9 prom act inactive.
For Cc1ccc(C)c(NC(=O)c2ccccn2)c1 the results were NPC1 promoter act inactive, ELG1 genotox inactive, FLuc modulator inconclusive, KinaseGlo FLuc inactive, SMN2 splice enh inactive and Rab9 prom act inactive.
Screening O=C(N/N=C/c1ccccn1)c1cc(-c2ccc3ccccc3c2)n[nH]1 returned NPC1 promoter act inactive, ELG1 genotox inactive, FLuc modulator 7.6µM, KinaseGlo FLuc inactive, SMN2 splice enh inactive and Rab9 prom act inactive.
Cc1cccc(Cc2c(C)nc3nc(SCc4cccc(F)c4)nn3c2C)c1 was read as FLuc modulator inactive.
